# Data from PubChem BioAssay AID2501 (Southern Research Specialized Biocontainment Screening …, 2010).
# The campaign covered roughly 2,200 compounds. About 1,200 (55%) were called active. So high a share suggests a set chosen from earlier hits. This is one part of the list. A number with no mark means an inactive call. No cut-off is given here; in the data, nearly all actives have IC50 up to about 92 µM.
# Experiment: counter assay for TAg ATPase ADP read-out – biochemical, ADP-Hunter, fluorescence, counter-screen (AID 2501);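 note: purified T antigen ATPase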;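 for inhibition: 0% = enzyme with vehicle and 100% = reference inhibitor wells; higher means more inhibition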
# Conditions: series mostly up to 100 µM; inhibition: at the top concentration
SMILES,inhibition,IC50
COc1ccc(/C=C2/C(=O)NC(=S)N(C3CC3)C2=O)cc1CN1C(=O)c2ccccc2C1=O,2.18%,
CCCCN1C(=O)/C(=C/c2ccc(N(C)C)cc2)C(=O)N(Cc2ccco2)C1=O,13.8%,
COc1ccc(N2C(=O)/C(=C/c3ccco3)C(=O)NC2=S)cc1,20.8% [at 50 µM],
N/C(=N\N=C/c1ccc(-c2ccc(O)c(C(=O)O)c2)o1)N[N+](=O)[O-],10.8%,
O=C1NC(=O)N(c2ccccc2)C(=O)/C1=C/C=C/c1ccco1,12.3% [at 50 µM],
O=C1N[C@H](Cc2ccccc2)C(=O)N2[C@@H]3[C@H](C[C@@H]12)c1ccccc1N3OOSc1ccccc1,-26.1%,
CCCN1CCc2cccc3c2[C@H]1Cc1ccc(O)c(O)c1-3,-48.6%,
O=C1NC(=S)N(c2ccc(F)cc2)C(=O)/C1=C\c1ccoc1,21.9%,
N/C(=N\N=C\c1ccc(O)cc1O)N[N+](=O)[O-],,4.1 µM (active)
COc1cc2c(ccc3cc(OC)c(OC)c(O)c32)cc1O,,39.6 µM (active)
Cc1ccc2c(c1)=NC(=O)/C(=C/c1c(O)[nH]c(=O)[nH]c1=O)C=2,0.6%,
CN1C(=O)/C(=C/c2cccn2-c2ccc3ccccc3c2)C(=O)NC1=S,-18.3%,
COc1cccc(-n2c(/C=C/c3ccc(O)c(O)c3)nc3ccccc3c2=O)c1,,7 µM (active)
CN(C)c1ccc(NC(=O)CN2C(=O)CN=C(c3ccccc3)c3ccccc32)cc1,,9.96 µM (active)
O=C1NC(=O)N(c2cccc(Cl)c2)C(=O)/C1=C\c1ccc(Sc2nc3ccccc3[nH]2)o1,19.3% [at 50 µM],
O=C(c1ccc2nc(-c3ccco3)c(-c3ccco3)nc2c1)N1CCC2(CC1)OCCO2,-35.8%,
CN(C)[C@@H]1C(=O)C(C(N)=O)=C(O)[C@@]2(O)C(=O)C3=C(O)c4c(O)cccc4[C@@](C)(O)[C@H]3C[C@@H]12,6.46%,
O=C(CN1CCCC1=O)N1CCOCC1,13.2%,

SMILES,inhibition,IC50
COc1ccc(-n2c(/C=C/c3ccc(O)c(O)c3)nc3ccccc3c2=O)cc1,,24.2 µM (active)
COC(=O)C1=Nc2ccccc2/C1=C\c1c(O)n(-c2ccc(OC)cc2)c(=O)[nH]c1=O,4.61%,
Cc1ccccc1N1C(=O)NC(=O)/C(=C\c2cnn(-c3ccccc3)c2)C1=O,26.2%,
CP(=O)(Nc1ccccc1)C(Cl)(Cl)Cl (stereo not given),-27.6%,
C=C(C=O)CC1CC(O)[C@]2(C)OC3CC4OC5C[C@]6(C)O[C@]7(C)CCC8OC9C[C@]%10(C)OC%11C(C)=CC(=O)OC%11CC%10OC9C[C@@H](C)C8OC7CC6O[C@]5(C)CC5OC5C4OC3CC2O1 (stereo not given in full),8.3%,
COc1cccc(C(=O)NC2CC3CCCC(C2)N3CC(=O)Nc2ccc(N(C)C)cc2)c1 (stereo not given),,3.14 µM (active)
CC[C@H](C)/C=C(C)/C=C/C1=CC2=C(Cl)C(=O)[C@@](C)(OC(C)=O)C(=O)C2=CO1,-25.2%,
CN(C)c1ccc(NC(=O)CN2C3CCCC2CC(NC(=O)c2ccccc2)C3)cc1 (stereo not given),,3.12 µM (active)
CNC(=O)Oc1ccc(-c2cn3cc(Cl)ccc3n2)cc1,15%,
CNC(=O)Oc1ccc2ncccc2c1,,24.1 µM (active)
O=C(O)c1c[nH]c2ccc(S(=O)(=O)N(CCCl)CCCl)cc12,-5.36%,
CN(C)c1ccc(NC(=O)CN2CCC(O)(c3ccccc3)CC2)cc1,,2.88 µM (active)
O=C(O)c1cc[c]([Hg][Cl])cc1,1.39%,
O=c1cc(-c2ccc(O)c(O)c2)oc2c(C3O[C@H](CO)[C@@H](O)[C@H](O)[C@H]3O)c(O)cc(O)c12 (stereo not given in full),,4.81 µM (active)
COc1ccc(/C=C2/C(=O)N(Cc3ccco3)C(=O)N(C(C)C)C2=O)cc1,23%,
CN1C2CCC1CC(=NO)C2,23.1%,
Cc1ccc2c(c1)C1CN(C)CCC1N2C(=O)Nc1cccc(C(F)(F)F)c1 (stereo not given),17.6%,
